From PubChem BioAssay (EPA / NIEHS)
Activity calls are given as the source filed them. How the source made its calls, unless noted: active means hit-call score of the fitted dose curve at least 0.9, where 1 is the maximum; inactive means score below 0.9.

Key:
[1] = read-out: Interleukin-1 alpha (IL1a), IL1A (gene 3552); assay: BSK_LPS_IL1a: BioMAP Diversity Plus: LPS Assay for Interleukin-1 alpha (IL1a) Biomarker Activity (AID 2283080); details: primary human HUVEC with PBMC; actives raise or lower the signal
Method in brief: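 ELISA read-out of IL-1 alpha from a human primary vascular co-culture (endothelium plus PBMC) under LPS, sampled 24 hours post-dosing. Activity was fitted in both directions relative to DMSO controls.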

[2] = read-out: Monocyte Chemoattractant Protein-1 (MCP1), CCL2 (gene 6347); assay: BSK_LPS_MCP1: BioMAP Diversity Plus: LPS Assay for Monocyte Chemoattractant Protein-1 (MCP1) Biomarker Activity (AID 2283081); details: primary human HUVEC with PBMC; actives raise or lower the signal;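 on AC50: secreted MCP-1 protein quantified by ELISA in culture supernatant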
Method in brief: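 Human endothelial–PBMC co-cultures were dosed with chemical, then LPS-driven MCP-1 levels were quantified by ELISA at 24 h. Activity in either direction was fitted versus DMSO negative control.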

[3] = BSK_LPS_PGE2: BioMAP Diversity Plus: LPS Assay for Prostaglandin E2 (PGE2) Biomarker Activity (AID 2283082); details: primary human HUVEC with PBMC; actives raise or lower the signal
Method in brief: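 Endpoint derived from bidirectional curve fitting versus DMSO of ELISA-measured PGE2 in LPS-stimulated human primary vascular co-culture (HUVEC with PBMC) harvested at 24 h.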

[4] = read-out: Macrophage colony-stimulating factor (MCSF), CSF1 (gene 1435); assay: BSK_LPS_MCSF: BioMAP Diversity Plus: LPS Assay for Macrophage colony-stimulating factor (MCSF) Biomarker Activity (AID 2283083); details: primary human HUVEC with PBMC; actives raise or lower the signal
Method in brief: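 ELISA readout of M-CSF after 24 h compound exposure in a human endothelial/PBMC co-culture. Activity, in either direction, is fitted relative to DMSO vehicle.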

[5] = read-out: Tissue Factor, F3 (gene 2152); assay: BSK_LPS_TissueFactor: BioMAP Diversity Plus: LPS Assay for Tissue Factor Biomarker Activity (AID 2283084); details: primary human HUVEC with PBMC; actives raise or lower the signal
Method in brief: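 ELISA signal for cell-surface Tissue Factor (CD142) was read 24 h after compound dosing of an LPS-stimulated human endothelial–PBMC primary co-culture. Gain or loss of signal was scored relative to DMSO.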

[6] = read-out: Tumor necrosis factor (Homo sapiens) (UniProt P01375); assay: BSK_LPS_TNFa: BioMAP Diversity Plus: LPS Assay for Tumour Necrosis Factor alpha (TNFa) Biomarker Activity (AID 2283085); details: primary human HUVEC with PBMC; actives raise or lower the signal
Method in brief: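 Primary human vascular co-culture of HUVEC and PBMC; TNFa ELISA 24 h after treatment, analysed as increase or decrease relative to DMSO control.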

[7] = read-out: Vascular cell adhesion molecule 1 (VCAM1), VCAM1 (gene 7412); assay: BSK_LPS_VCAM1: BioMAP Diversity Plus: LPS Assay for Vascular cell adhesion molecule 1 (VCAM1) Biomarker Activity (AID 2283086); details: primary human HUVEC with PBMC; actives raise or lower the signal
Method in brief: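 Primary human vascular co-culture (umbilical vein endothelium plus PBMC) stimulated with LPS received chemical; 24 h later VCAM-1 was read by ELISA. Overt cytotoxicity was assessed by sulforhodamine B staining of parallel cultures at the same time point.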

CD38, CD38 (gene 952) = assay: BSK_SAg_CD38: BioMAP Diversity Plus: SAg Assay for CD38 Biomarker Activity (AID 2283087); details: primary human HUVEC with PBMC; actives raise or lower the signal
Method in brief: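 Fluorescence ELISA of cell-surface CD38 served as the read-out, with either increase or decrease fitted against DMSO controls. Cells were a human umbilical vein endothelium plus PBMC co-culture under SEB/TSST-1 stimulation, measured 24 h after dosing.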

CD40, CD40 (gene 958) = assay: BSK_SAg_CD40: BioMAP Diversity Plus: SAg Assay for CD40 Biomarker Activity (AID 2283088); details: primary human HUVEC with PBMC; actives raise or lower the signal
Method in brief: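 Compounds were dosed onto a human primary endothelial–PBMC co-culture, and after 24 h CD40 was quantified by ELISA using a fluorescence signal. Activity in either direction was fitted relative to DMSO.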

CD69, CD69 (gene 969) = assay: BSK_SAg_CD69: BioMAP Diversity Plus: SAg Assay for CD69 Biomarker Activity (AID 2283089); details: primary human HUVEC with PBMC; actives raise or lower the signal;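 on AC50: cell surface CD69 protein quantified by ELISA with fluorescence detection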
Method in brief: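 Values derive from bidirectional fitting relative to DMSO vehicle. Cells: umbilical vein endothelium plus peripheral blood mononuclear cells, treated 24 h before fluorescent ELISA for CD69.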

[8] = read-out: Monocyte Chemoattractant Protein-1 (MCP1), CCL2 (gene 6347); assay: BSK_SAg_MCP1: BioMAP Diversity Plus: SAg Assay for Monocyte Chemoattractant Protein-1 (MCP1) Biomarker Activity (AID 2283090); details: primary human HUVEC with PBMC; actives raise or lower the signal
Method in brief: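 MCP-1 levels in the endothelial–PBMC SAg co-culture were quantified by ELISA at 24 h post-dosing; both increases and decreases versus DMSO scored. Cytotoxicity monitored by SRB total protein in parallel cultures.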

[9] = read-out: E-selectin (Homo sapiens) (UniProt P16581); assay: BSK_SAg_Eselectin: BioMAP Diversity Plus: SAg Assay for Eselectin Biomarker Activity (AID 2283091); details: primary human HUVEC with PBMC; actives raise or lower the signal
Method in brief: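 Co-culture: HUVEC + PBMC. Dose compound; 24 h. ELISA for E-selectin. Bidirectional fit vs DMSO.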

[10] = read-out: Monokine induced gamma interferon (MIG), CXCL9 (gene 4283); assay: BSK_SAg_MIG: BioMAP Diversity Plus: SAg Assay for Monokine induced gamma interferon (MIG) Biomarker Activity (AID 2283092); details: primary human HUVEC with PBMC; actives raise or lower the signal
Method in brief: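 Values reflect bidirectional fitting of ELISA-measured MIG against DMSO vehicle, taken 24 h after dosing of a co-culture of human umbilical vein endothelial cells and peripheral blood mononuclear cells.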

[11] = BSK_SAg_PBMCCytotoxicity: PBMC Cytotoxicity Assessment in the BioMAP Diversity Plus: SAg Assay (AID 2283093); details: primary human HUVEC with PBMC;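 further: PBMC viability measured as Alamar Blue reduction fluorescence at 546/580 nm; fitted both ways against DMSO so a hit may be loss or gain of signal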;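 on AC50: PBMC superantigen activated with SEB plus TSST-1 one hour after compound addition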
Method in brief: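 Compound added to 75,000 PBMC/well for 1 h; SEB and TSST-1 then added at 20 ng/mL final each; 90 h incubation; Alamar Blue 6 h; read 546/580 nm ex/em. Activity fitted bidirectionally relative to DMSO baseline.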

[12] = read-out: Interleukin-8 (IL8), CXCL8 (gene 3576); assay: BSK_SAg_IL8: BioMAP Diversity Plus: SAg Assay for Interleukin-8 (IL8) Biomarker Activity (AID 2283094); details: primary human HUVEC with PBMC; actives raise or lower the signal
Method in brief: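 In this co-culture of human umbilical vein endothelium with peripheral blood mononuclear cells, IL-8 is assayed by ELISA at 24 h. DMSO serves as baseline for bidirectional curve fitting.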

[13] = BSK_SAg_Proliferation: Cell Proliferation Assessment in the BioMAP Diversity Plus: SAg Assay (AID 2283095); details: primary human HUVEC with PBMC;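 further: relative cell number as total protein by SRB absorbance in sub-confluent culture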
Method in brief: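 Readout is SRB-stained protein (560 nm) in a primary human HUVEC and PBMC co-culture; sub-confluent cultures are read at 96 h. Activity is fitted bidirectionally using DMSO as baseline.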

[14] = BSK_SAg_SRB: Viability Assessment in the BioMAP Diversity Plus: SAg Assay (AID 2283096); details: primary human HUVEC with PBMC;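 further: cells read one day after compound addition; hits may be either gain or loss of signal compared with DMSO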
Method in brief: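 Total protein by sulforhodamine B staining, 24 h after dosing, in HUVEC–PBMC co-culture; DMSO-referenced bidirectional fitting.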

[15] = biological target: human CYP2D6, CYP2D6 (gene 1565) (UniProt P10635); assay: NVS_ADME_hCYP2D6: NovaScreen (NVS) CYP450-related Enzyme Activity (ADME) Assay for human CYP2D6 (AID 2283107; active means hit-call score of the fitted dose curve at least 0.9, where 1 is the maximum)
Method in brief: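 Insect-cell recombinant enzyme + fluorogenic substrate, cell-free; 1 h incubation; fluorescence intensity readout. Acetonitrile = neg. ctrl/baseline. Single-point 10 uM, duplicate; follow-up concentration series.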

Measured: AC50

Sequence of Tumor necrosis factor (Homo sapiens) (P01375 whole entry, looked up): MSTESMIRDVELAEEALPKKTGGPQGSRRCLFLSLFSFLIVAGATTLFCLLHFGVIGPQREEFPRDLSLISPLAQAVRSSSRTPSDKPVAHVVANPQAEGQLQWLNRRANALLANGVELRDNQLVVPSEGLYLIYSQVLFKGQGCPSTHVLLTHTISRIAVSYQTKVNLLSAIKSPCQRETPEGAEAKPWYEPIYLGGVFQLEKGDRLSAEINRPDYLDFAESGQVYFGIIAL
Sequence of E-selectin (Homo sapiens) (P16581 whole entry, looked up): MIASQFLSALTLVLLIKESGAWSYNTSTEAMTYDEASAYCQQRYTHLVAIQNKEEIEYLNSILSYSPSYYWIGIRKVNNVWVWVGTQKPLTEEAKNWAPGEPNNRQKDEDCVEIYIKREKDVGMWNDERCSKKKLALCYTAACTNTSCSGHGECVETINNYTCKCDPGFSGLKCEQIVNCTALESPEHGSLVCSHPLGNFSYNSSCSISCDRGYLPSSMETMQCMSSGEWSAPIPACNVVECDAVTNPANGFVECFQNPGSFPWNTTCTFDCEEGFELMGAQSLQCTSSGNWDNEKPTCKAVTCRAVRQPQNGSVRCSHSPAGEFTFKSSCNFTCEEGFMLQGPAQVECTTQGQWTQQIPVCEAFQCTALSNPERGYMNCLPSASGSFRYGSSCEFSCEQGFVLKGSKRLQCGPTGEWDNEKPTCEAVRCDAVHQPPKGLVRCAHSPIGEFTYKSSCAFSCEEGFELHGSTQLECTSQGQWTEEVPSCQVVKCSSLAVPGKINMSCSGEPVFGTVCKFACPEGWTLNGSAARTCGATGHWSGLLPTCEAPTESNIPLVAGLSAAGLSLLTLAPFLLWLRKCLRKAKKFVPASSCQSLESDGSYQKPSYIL
Sequence of human CYP2D6, CYP2D6 (gene 1565) (P10635 whole entry, looked up): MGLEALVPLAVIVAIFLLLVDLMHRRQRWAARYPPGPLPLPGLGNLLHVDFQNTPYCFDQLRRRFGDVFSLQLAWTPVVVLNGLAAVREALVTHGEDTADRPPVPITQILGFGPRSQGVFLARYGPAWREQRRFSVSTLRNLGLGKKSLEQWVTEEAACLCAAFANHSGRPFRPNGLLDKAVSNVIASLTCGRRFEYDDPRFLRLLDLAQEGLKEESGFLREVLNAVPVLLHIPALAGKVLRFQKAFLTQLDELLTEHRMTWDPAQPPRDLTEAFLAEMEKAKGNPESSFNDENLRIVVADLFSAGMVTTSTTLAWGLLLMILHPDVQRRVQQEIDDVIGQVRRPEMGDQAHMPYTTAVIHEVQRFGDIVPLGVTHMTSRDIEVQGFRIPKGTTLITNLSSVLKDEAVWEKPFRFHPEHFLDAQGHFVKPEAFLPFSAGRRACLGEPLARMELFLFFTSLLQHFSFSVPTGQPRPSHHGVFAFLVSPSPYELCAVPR

CCCCC(CC)COC(=O)c1ccccc1O (centres undefined)
active: [7] 10 µM | [11] 18.4 µM | [13] 17.8 µM
not listed: [15]
inactive: all other assays above

CCCCNc1ccc(NCCCC)c2c1C(=O)c1ccccc1C2=O
not listed: [15]
inactive: all other assays above

O=c1c2ccccc2oc2ccccc12
not listed: [15]
inactive: all other assays above

c1ccc2c(c1)ccc1ncccc12
active: [1] 20 µM | [2] 3.97 µM | [5] 6.01 µM | [7] 2.69 µM | CD38, CD38 (gene 952) 29.7 µM | CD40, CD40 (gene 958) 20 µM | [14] 28.1 µM
not listed: [15]
inactive: all other assays above

CC(C)C(=O)C(C)C
not listed: [15]
inactive: all other assays above

CCCCCCCCCCCCCCCC[N+](C)(C)CC
inactive: [3]
active: [1] 1.42 µM | [2] 2.58 µM | [4] 2.18 µM | [5] 2.36 µM | [6] 4.58 µM | [7] 3.79 µM | CD38, CD38 (gene 952) 9.51 µM | CD40, CD40 (gene 958) 10.2 µM | CD69, CD69 (gene 969) 1.78 µM | [8] 2.24 µM | [9] 2.77 µM | [10] 3.51 µM | [11] 1.94 µM | [12] 9.75 µM | [13] 0.314 µM | [14] 1.69 µM | [15] 0.536 µM

CCCCCCCCc1ccc(Nc2ccc(CCCCCCCC)cc2)cc1
active: [9] 0.0731 µM
not listed: [15]
inactive: all other assays above

C=C[Si](OC(C)=O)(OC(C)=O)OC(C)=O
not listed: [15]
inactive: all other assays above

CCO[Si](C)(OCC)OCC
not listed: [15]
inactive: all other assays above

O=C1CCCN1CCO
not listed: [15]
inactive: all other assays above

CCCCC/C=C\C/C=C\CCCCCCCC(=O)OC
active: [1] 31.8 µM | [2] 37.1 µM | [4] 32.5 µM | [5] 20 µM | [6] 36.1 µM | [7] 30 µM | CD38, CD38 (gene 952) 28.4 µM | CD40, CD40 (gene 958) 20 µM | [9] 30.9 µM | [10] 31.4 µM | [11] 23.2 µM | [12] 27.8 µM | [13] 13.1 µM
inactive: [3] | [8] | [14]

C=CC(=O)OCC(Br)CBr (centres undefined)
inactive: [3]
active: [1] 18.3 µM | [2] 30 µM | [4] 20 µM | [5] 16.7 µM | [6] 11 µM | [7] 10.9 µM | CD38, CD38 (gene 952) 15.3 µM | CD40, CD40 (gene 958) 11.7 µM | CD69, CD69 (gene 969) 10.2 µM | [8] 24.8 µM | [9] 8.13 µM | [10] 20 µM | [11] 6.05 µM | [12] 6.6 µM | [13] 1.66 µM | [14] 34.1 µM
